# Cycloheximide cs: Cycloheximide Counterscreen for Small Molecule Inhibitors of Shiga Toxin; cell reporter, cycloheximide protein synthesis inhibition counterscreen; max response, %; 300,000 compounds, 12% hits; AID 2314, 2010; in the data active means max response mostly above about 13%, no sharp cut-off; inactive means mostly below about 14%; further: read at 38.3 µM for the half of the compounds with a filed dose; 0% is about no effect
# Shiga inhibitor: A qHTS for Small Molecule Inhibitors of Shiga Toxin; Vero cells, Shiga toxin protein synthesis inhibition reporter; 290,000 compounds, 9.2% hits; inhibition, % at 38.7 µM; in the data active means inhibition mostly above about 28%, no sharp cut-off; inactive means mostly below about 43%; further: 0% is about no effect
# FBPA Giardia inh: qHTS Assay for Inhibitors of Fructose-1,6-bisphosphate Aldolase from Giardia Lamblia. A8B2U2. purified Giardia FBPA. Potency, µM (doses to about 59.6 µM), inactives show at the top dose activity, negative = inhibition, actives largely listed as inhibitors. 290,000 compounds, 0.71% hits; further: potency means the concentration at half of the fitted maximal effect; on the % scale 0 is the no-effect control and ±100 the full control effect; nearly all actives have a fitted effect of over 55% in size
# Target sequence (A8B2U2 whole entry, looked up): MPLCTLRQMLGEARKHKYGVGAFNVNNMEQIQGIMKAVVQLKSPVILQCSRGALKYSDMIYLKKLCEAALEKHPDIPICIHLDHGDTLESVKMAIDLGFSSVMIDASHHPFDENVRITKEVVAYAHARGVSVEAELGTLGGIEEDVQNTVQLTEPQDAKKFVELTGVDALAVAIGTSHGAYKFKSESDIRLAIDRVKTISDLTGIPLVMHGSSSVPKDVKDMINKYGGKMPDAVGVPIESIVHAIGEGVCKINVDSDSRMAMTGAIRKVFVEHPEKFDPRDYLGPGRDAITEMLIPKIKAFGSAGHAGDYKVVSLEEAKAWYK
#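 40 nM FBPA preincubated 10 min at RT with compound (up to 57.5 uM final), then substrate plus GAPDH/TPI/NAD/arsenate coupling and diaphorase/resazurin added. Fluorescence read after 20 min at RT, 525/598 nm.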
# RE007 growth inh: qHTS Assay for Inhibitors of the HIV-1 protein Vpr. S. pombe RE007 Vpr strain, BacTiter-Glo ATP luminescence, 24 h. Potency, µM (series often up to 92.2 µM), for the others: top-dose activity change, negative = less growth, most hits filed as inhibitors. 360,000 compounds, 0.21% hits; active means well fitted falling curve with a large enough effect; inconclusive means small, poorly fitted or top-dose-only effect; inactive means no such curve, though single readings can be large or run the other way; further: potency means the concentration at half of the fitted maximal effect; on the % scale 0 is the no-effect control and ±100 the full control effect; nearly all actives have a fitted effect of over 50% in size
#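 Fission yeast strain RE007, carrying one chromosomally integrated HIV-1 vpr copy, was seeded at OD 0.01 in PMG+AL medium with 23 nL pinned compound. After 24 h at 30 °C and 99% humidity, viability was read by BacTiter-Glo luminescence.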
# LmPK inhibitor: qHTS Assay for Inhibitors of Leishmania Mexicana Pyruvate Kinase (LmPK); 290,000 compounds, 0.37% hits; purified LmPK, Kinase-Glo ATP luminescence, 1 h; Potency, µM (series often up to 57.5 µM), inactives show at the highest dose activity change, negative = inhibition, actives largely listed as inhibitors; Q27686; further: potency means the concentration at half of the fitted maximal effect; on the % scale 0 is the no-effect control and ±100 the full control effect
#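 ATP generated from ADP (0.1 mM) and PEP (0.5 mM) by 0.1 nM LmPK over 1 h at room temperature (pH 7.2 imidazole buffer) was detected by coupled luciferase luminescence. Values were normalized to uninhibited and no-enzyme wells.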
# TbPYK inhibitor: qHTS of Trypanosoma Brucei Inhibitors; pyruvate kinase (Trypanosoma brucei), Q57TT1; TbPYK enzyme, Kinase-Glo Plus ATP luminescence, 45 min; Potency, µM (titrated, usually from 76.8 µM), without a hit: at the top dose activity, negative = inhibition, most hits filed as inhibitors; 410,000 compounds, 0.12% hits; further: potency means the concentration at half of the fitted maximal effect; on the % scale 0 is the no-effect control and ±100 the full control effect; nearly all actives have a fitted effect of over 50% in size
#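 Readout: single end-point luminescence (Kinase-Glo Plus, 10 min). Reaction conditions were TbPYK/substrate plus 130 uM ADP, 45 min at RT, pH 7.2 TEA buffer. No-enzyme wells served as controls, and data were normalized before concentration-response fitting.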
# The depositor's hits bear a star; ? = inconclusive; nt = no result given; [ ] = remark or other dose. This excerpt belongs to a sample that is enriched for hits. Unless noted, the call rests on the fitted dose curve; in most records, active means well fitted curve in the direction sought with a large enough effect; inconclusive means small, poorly fitted or top-dose-only effect, or another doubt; inactive means no such curve, though single readings can be large; an effect the other way counts as inactive or inconclusive.
SMILES,Cycloheximide cs,Shiga inhibitor,FBPA Giardia inh,RE007 growth inh,LmPK inhibitor,TbPYK inhibitor
CN(c1ccccc1)C(CNS(=O)(=O)c1ccccc1)c1ccccc1 (configuration not stated),nt,nt,nt,nt,nt,0%
O=C(CSc1nnnn1C1CCCCC1)Nc1nc2c(s1)CCCC2,12,16,0%,17%,1%,-4%
O=[N+]([O-])c1ccc(-c2cnc3ccccc3n2)cc1,26*,32*,-2%,6%,0%,-10%
CCOc1ccc(CCNC(=O)CCc2c(C)nc3c4c(C)cc(C)nc4nn3c2C)cc1,nt,nt,nt,nt,nt,11%
Cc1ccc(C(=O)Nc2ccccc2C(N)=O)o1,37*,106*,4%,-9%,-14%,-1%
CC(C)S(=O)(=O)N1CCCC(c2cc(C(=O)NCc3ccccc3)no2)C1 (configuration not stated),nt,nt,nt,2%[18.4 µM],nt,2%
CCOC(=O)c1cnc2c(-c3ccccc3)cnn2c1N,30*,90*,0%,6%,0%,-2%
CC(=O)Oc1c(I)cc(I)cc1C(=O)Nc1ccc(Cl)cc1,24*,36,nt,4%,-3%,0%
O=C(/C=C/c1ccncc1)c1ccc2c(c1)OCCO2,20*,27,0%,-24%,-16%,-6%
Cc1ccc(OCc2nc(-c3cccs3)no2)c([N+](=O)[O-])c1,45*,100*,-5%,-4%,4%,1%
COc1cc(/C=N/Nc2ccc(Cl)c(C(=O)O)c2)ccc1OC(=O)c1cccs1,14,47,3%,14%,3%,-15%
COc1ccc(O)c(C(=O)CC(=O)c2ccc(F)cc2)c1,20*,51,?,?,-11%,1%
Cc1ccc2[nH]c3c(c2c1)CC/C(=C/c1ccccc1)C3=O,23*,32,1%,6%,1%,2%
CCCN1CCN(c2ncnc3sc(C(=O)Nc4ccc(N(CC)CC)cc4C)c(C)c23)CC1,nt,nt,nt,nt,nt,-12%
Cc1ccc2nc(-c3cccs3)c(Nc3ccc4c(c3)OCCO4)n2c1,nt,nt,nt,nt,nt,0%
COc1ccc(NC(=O)c2cc3ccccc3cc2OC)cc1,29*,69,7%,-23%,0%,1%
Cc1ccc(/C=C/C(=O)NCCc2cccc(Cl)c2)o1,29*,nt,3%,10%,2%,16µM*
CCN(C(=O)CSc1ncc2c(n1)-c1cc(Cl)ccc1N(Cc1ccccc1)S2(=O)=O)c1cccc(C)c1,nt,nt,nt,nt,nt,-8%
COc1ccc2c(c1)C(=NNc1ccc(C(=O)O)cc1)c1cc(OC)ccc1-2,9,43,0%,nt,-1%,7%
Cn1c(=O)[nH]c(=O)c2c1nc(N/N=C/C(Br)=C/c1ccccc1)n2CCO,1,-11,?,2%,0%,6%
Cc1nn(-c2ccccc2)c(N)c1Sc1cccc([N+](=O)[O-])c1,11,2,-14%,-4%,1%,?
N#Cc1c(N)nc2c(c1-c1ccccc1)CCC2,20,29,-6%,35%,-2%,-14%
CCc1ccc(NS(=O)(=O)c2ccc3[nH]cc(C(=O)N4CCc5ccccc54)c(=O)c3c2)cc1,35*,25*,13%,-10%,2%,-4%
CC(C)(C)OC(=O)N1CCC[C@H]1C(=O)N/N=C/c1cccc2nccnc12,1,22,-11%,-12%,4%,1%
COc1ccc2c(Cl)c(C(=O)NN3CCN(C)CC3)sc2c1,23*,26,-10%,-11%,1%,-4%
Oc1ccccc1-c1n[nH]c(-c2ccccc2O)n1,nt,nt,nt,?,nt,8%
N#Cc1nc(-c2ccc(F)cc2)oc1NCc1cccc2c1OCO2,34*,46,-10%,-1%,3%,1%
Cc1ccc(/C=N/Nc2ccc(C(=O)O)cc2)s1,8,50,0%,-16%,-23%,-22%
C/C(=N\Nc1ccccn1)c1ccc(S(=O)(=O)NCc2ccco2)cc1,44*,81*,2%,14%,7%,-5%

# Screening data deposited in PubChem BioAssay by National Center for Advancing Translational Sciences (NCATS).
